Hits are enriched below; roughly 3% of the tested compounds scored in any of these assays.
DRD3 agonist: agonists of human D3 dopamine receptor; P35462; D3R DiscoveRx beta-arrestin cells, luminescence, 90 min; max activation, %; 410,000 compounds, 0.58% hits; in the data active = max activation above about 30%
Target sequence (P35462 whole entry, looked up): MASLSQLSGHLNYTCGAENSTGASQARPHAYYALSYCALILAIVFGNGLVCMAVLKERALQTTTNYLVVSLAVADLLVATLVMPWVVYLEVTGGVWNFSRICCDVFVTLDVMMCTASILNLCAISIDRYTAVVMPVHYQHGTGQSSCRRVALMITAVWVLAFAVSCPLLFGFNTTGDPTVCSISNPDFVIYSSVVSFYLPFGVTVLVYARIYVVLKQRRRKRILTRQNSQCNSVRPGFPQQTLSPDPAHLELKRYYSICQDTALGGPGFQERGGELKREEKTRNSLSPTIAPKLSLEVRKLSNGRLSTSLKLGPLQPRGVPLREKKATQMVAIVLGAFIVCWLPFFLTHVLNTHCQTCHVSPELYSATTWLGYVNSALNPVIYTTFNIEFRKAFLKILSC
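Agonist mode: compounds and dopamine controls were applied to plated cells for 90 min at 37 degrees C after an overnight attachment at 1500 cells/well. Luminescent read-out followed 30 - 60 minutes at room temperature with DiscoveRx detection reagent.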
D3 antag: antagonists of human D3 dopamine receptor. P35462. D3R cells, DiscoveRx beta-arrestin luminescence, antagonist mode; active compounds read low. 360,000 compounds, 2.5% hits. max response, negative = inhibition, %; in the data active = max response below about -50%
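Cells expressing the human receptor were seeded at 1500 cells/well, incubated overnight at 37 degrees C in 5% CO2, then exposed to library compounds with dopamine controls for 90 minutes at 37 degrees C before luminescent detection.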
Nrf2 activator: Nrf2 pathway activation; Potency, µM (series often up to 46.1 µM), usual class: activators; 410,000 compounds, 0.31% hits; AREc32 ARE-luciferase reporter (MCF7-derived line), luminescence, 24 h; also: nearly all actives have a fitted effect of over 65% in size
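Steps: seed AREc32_Fluc cells (1000/well, 5% FBS OPTI-MEM); incubate overnight at 37 deg C; add 23 nL compound; incubate 24 hr; add Steady-Glo; hold 30 min RT; read luminescence.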
GRP78 ERSR act: induces the endoplasmic reticulum stress response in human glioma cells | U87-MG GRP78 promoter luciferase reporter, 16 h | Potency, µM, actives largely listed as activators | 420,000 compounds, 0.02% hits; also: series mostly up to about 76 µM; nearly all actives have a fitted effect of over 35% in size
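ERSR induction read as luciferase luminescence (Bright-Glo, 10 min at room temperature) in stably transfected human U87-MG glioma cells exposed to compounds for 16 h, using GRP78 as sensor.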
Numbers stand for hits; [ ] = remark or other dose. Unless noted, calls follow the shape of the dose curve; as a rule, active = well fitted curve in the direction sought with a large enough effect; inconclusive = small, poorly fitted or top-dose-only effect, or another doubt; inactive = no such curve, though single readings can be large; an effect the other way counts as inactive or inconclusive.

What do the screens show for `CCOC(=O)c1oc2ccccc2c1CN1CCN(c2ccccc2)CC1`?
DRD3 agonist: inactive; D3 antag: -77; Nrf2 activator: inactive; GRP78 ERSR act: inactive

What do the screens show for `O=c1cc(-c2c(F)c(F)c(F)c(F)c2F)oc2ccccc12`?
DRD3 agonist: inactive; D3 antag: -67; Nrf2 activator: inactive; GRP78 ERSR act: inactive

What do the screens show for `CC(C)(C)n1ncc2c(=O)n(Cc3ccc(Cl)c(SC(F)(F)F)c3)cnc21`?
GRP78 ERSR act: inactive

Results for C[C@@H]1O[C@@]2(CS1)CN1CCC2CC1 ?
GRP78 ERSR act: inactive

Results for O=C(c1ccccc1)c1ccccc1C(=O)N1CCN(Cc2ccccc2F)CC1 ?
DRD3 agonist: inactive; D3 antag: inactive; Nrf2 activator: inactive; GRP78 ERSR act: inactive

Results for O=C1C2CCCCN2C(=O)N1CCCCN1CCN(c2cccc(C(F)(F)F)c2)CC1 (centres undefined) ?
DRD3 agonist: inactive; D3 antag: -140; Nrf2 activator: inactive; GRP78 ERSR act: inactive

How did Cc1ccnc(NC(c2ccccc2)c2ccc3cccnc3c2O)c1 (centres undefined) do in these assays?
DRD3 agonist: inactive; D3 antag: inactive; Nrf2 activator: inactive; GRP78 ERSR act: inactive

What do the screens show for `CC(=O)c1c(C)[nH]c(C(=O)NCCC2=CCCCC2)c1C`?
DRD3 agonist: inactive; D3 antag: -56.6; Nrf2 activator: inactive; GRP78 ERSR act: inactive

Results for Nc1nnnn1/N=C/c1ccc(N2CCCCC2)c([N+](=O)[O-])c1 ?
DRD3 agonist: inactive; D3 antag: -54; Nrf2 activator: inactive; GRP78 ERSR act: inactive

What do the screens show for `O=C(NC(=S)Nc1ccc(Cl)cn1)c1cccs1`?
DRD3 agonist: inactive; D3 antag: inactive; Nrf2 activator: 6.3µM; GRP78 ERSR act: inactive

Results for O=C[C@H](O)[C@@H](O)[C@@H](O)[C@H](O)CO ?
DRD3 agonist: inactive

What do the screens show for `CN(C)C1(CN=Cc2cc(Cl)cc([N+](=O)[O-])c2O)CCCCC1`?
DRD3 agonist: inactive; D3 antag: -68; Nrf2 activator: inactive; GRP78 ERSR act: inactive

How did CN(C/C=C/c1ccccc1)Cc1cccc2ccccc12 do in these assays?
DRD3 agonist: inactive; D3 antag: -100; Nrf2 activator: inactive; GRP78 ERSR act: inactive

Results for Cc1ccc2c(c1)C(=C(C#N)C#N)C(=O)N2CCN1CCCCC1 ?
DRD3 agonist: inactive; D3 antag: -55; Nrf2 activator: inactive; GRP78 ERSR act: inactive

Results for COc1ccc2nccc(/C=C/c3ccc(N(C)C)cc3)c2c1 ?
GRP78 ERSR act: inactive

What do the screens show for `CSc1nnc(NC(=O)C23CC4CC(CC(C4)C2)C3)s1`?
DRD3 agonist: inactive; D3 antag: inactive; Nrf2 activator: inactive; GRP78 ERSR act: inactive

How did CCN(CC)CCNC(=O)C1c2ccccc2C(=O)N(CCOC)C1c1ccc(F)cc1 (centres undefined) do in these assays?
DRD3 agonist: inactive; D3 antag: -62; Nrf2 activator: inactive; GRP78 ERSR act: inactive

Results for C=CCn1c(SCC(=O)Nc2sccc2C(N)=O)nc2sc(CC)cc2c1=O ?
DRD3 agonist: 34.5; D3 antag: inactive; Nrf2 activator: inactive; GRP78 ERSR act: inactive

How did Cc1cccc(CNC(=O)c2cnn(-c3nccc(-c4cccs4)n3)c2C(C)C)n1 do in these assays?
GRP78 ERSR act: inactive

How did Cc1ccc(OCC(=O)Nc2ccc3c(c2)nc(CCN2CCN(c4ccccn4)CC2)n3C)cc1 do in these assays?
DRD3 agonist: inactive; D3 antag: inactive; Nrf2 activator: inactive; GRP78 ERSR act: inactive

What do the screens show for `Cc1cccc(NC(=S)N/N=C2/CCCCc3ccccc32)c1`?
DRD3 agonist: inactive; D3 antag: -89; Nrf2 activator: inactive; GRP78 ERSR act: inactive

Results for O=C(/C=C/c1ccc(Cl)cc1)Nc1nc(-c2cccs2)ns1 ?
DRD3 agonist: inactive; Nrf2 activator: inactive; GRP78 ERSR act: inactive

What do the screens show for `COc1cccc(N2CCN(Cc3cccnc3)CC2)c1`?
DRD3 agonist: inactive; D3 antag: inconclusive; Nrf2 activator: inactive; GRP78 ERSR act: inactive

What do the screens show for `Brc1cccc(CNc2nc3ccccc3n2CCN2CCCCC2)c1`?
DRD3 agonist: inactive; D3 antag: inactive; Nrf2 activator: inactive; GRP78 ERSR act: inactive

What do the screens show for `CCC(=O)c1ccccc1OCCCN1CCC(Cc2ccccc2)CC1`?
DRD3 agonist: inactive; D3 antag: -102; Nrf2 activator: inactive[9.22 µM]; GRP78 ERSR act: inactive

Screening data (PubChem BioAssay)
